Inconclusive results are not listed. A call without a number means that no potency is given here. Activity calls are given as the source filed them. The call rests on the fitted dose curve; in most records, active means well fitted cell-killing curve with a large enough effect; inconclusive means small, poorly fitted or top-dose-only effect, or effect the other way; inactive means flat fitted curve, though single readings scatter.
Tested on: SKOV3
Assay: Primary qHTS to identify gynecologic anti-cancer compounds using libraries of approved drugs and bioactive compounds (AID 1345084); further: nearly all actives have a fitted effect of over 55% in size
Conditions: Gynecologic cancer cell panel viability, ATPlite luminescence, 48 h; series mostly up to 57.5 µM
Summary of the method: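 In this quantitative HTS, cell killing is estimated from loss of ATP-dependent luciferase light. Cells see five compound concentrations over a 48 h exposure.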
Potency means the concentration at half of the fitted maximal effect.

SMILES | Potency | activity change, negative = cytotoxicity
CC(=O)OC1CC(O)C(C)(C)C2CC(OC(C)=O)C3(C)C(CCC4(C)C(c5ccoc5)C(=O)C5OC543)C12C (stereo unspecified) | inactive | –
COc1cc(C(=O)O[C@H]2[C@@H]3C=CO[C@@H](O[C@@H]4O[C@H](CO)[C@@H](O)[C@H](O)[C@H]4O)[C@@H]3[C@@]3(CO)O[C@@H]23)ccc1O | inactive | –
CCOc1ccccc1-n1c(C(C)N2CCN(C(=O)COc3ccc(Cl)cc3)CC2)nc2ccccc2c1=O (stereo unspecified) | inactive | –
COc1c(C(C)C)cc2c(c1O)[C@@]1(C(=O)O)CCCC(C)(C)C1CC2 (stereo partly specified) | inactive | –
CCc1[nH]c2ccc(OC)cc2c1CCN(C)C | inactive | –
COC(=O)C1(C)CCC(=O)C2(C)c3c(O)cc(C(C)C)cc3C(O)C(OC(C)=O)C12 (stereo unspecified) | inactive | –
CN1[C@H]2C[C@H](OC(=O)[C@H](CO)c3ccccc3)C[C@@H]1[C@@H](O)C2 | inactive | –
CC(C)(O)[C@H]1O[C@H]2CC[C@@]3(C)[C@@](O)(CC[C@H]4Cc5c([nH]c6ccccc56)[C@@]43C)C2=CC1=O | inactive | –
CC1C/C=C/C(O)C(O)CC/C=C/c2cc(O)cc(O)c2C(=O)O1 (stereo unspecified) | inactive | –
COC1CC(OC2CCC3(C)C(=CCC4C3CCC3(C)C(C(C)OC5OC(COC6OC(CO)C(O)C(O)C6O)C(O)C(O)C5O)CCC43O)C2)OC(C)C1OC1OC(C)C(O)C(OC)C1O (stereo unspecified) | – | 25.2% [at 11.6 µM] (inactive)
C1=C2CCCN[C@H]2[C@@H]2C[C@H]1[C@H]1CCCCN1C2 | inactive | –
C[C@H]1O[C@@H](O[C@H]2C[C@@H](O)[C@]3(CO)C4C(CC[C@]3(O)C2)[C@@]2(O)CC[C@H](C3=CC(=O)OC3)[C@@]2(C)C[C@H]4O)[C@@H](O)[C@@H](O)[C@H]1O (stereo partly specified) | 224 nM (active) | –
CCN1C[C@]2(OC(=O)c3ccccc3NC(C)=O)CC[C@H](OC)[C@@]34[C@@H]2C[C@@H]([C@@H]13)[C@@]1(O)C[C@H](OC)[C@H]2C[C@@H]4[C@]1(O)[C@H]2OC | inactive | –
COCC1OC(=O)c2coc3c2C1(C)C1=C(C3=O)C2CCC(=O)C2(C)CC1O (stereo unspecified) | inactive | –
Oc1ccc2c3c1O[C@H]1[C@H](N(CCCl)CCCl)CC[C@@]4(O)[C@@H](C2)N(CC2CC2)CC[C@]314 | – | 9.08% [at 11.6 µM] (inactive)
COC(=O)C1(C)CCC(O)C2(C)c3c(O)cc(C(C)C)cc3C(O)C(OC(C)=O)C12 (stereo unspecified) | inactive | –
CC(C)=C1CC[C@]23CO[C@H](C2)[C@@](O)(C(=O)O)CCC13 (stereo partly specified) | inactive | –
COC(=O)N1CCN(C(=O)Cc2ccc(Cl)c(Cl)c2)[C@@H](CN2CCCC2)C1 | inactive | –

SMILES | Potency | activity change, negative = cytotoxicity
COC1CC(OC2CCC3(C=O)C(CCC4C3CCC3(C)C(C5=CC(=O)OC5)CCC43O)C2)OC(C)C1OC1OC(CO)C(O)C(O)C1O (stereo unspecified) | 355 nM (active) | –
CCCCCOc1cc2c(cc1-c1cc(/C=C/C(=O)O)ccc1O)C(C)(C)CCC2(C)C | inactive | –
CC(=O)OC12C(O)C(C)C3(O)C4C=C(C)C(=O)C4CC(CO)=CC3C1C2(C)C (stereo unspecified) | inactive | –
CN1CCC[C@@H]1Cc1c[nH]c2ccc(Nc3ncccc3[N+](=O)[O-])cc12 | inactive | –
CN(C)CCc1c[nH]c2ccc(CN3CCN(C)S3(=O)=O)cc12 | inactive | –
CN1C(=O)c2ccccc2NC(=O)C1Cc1ccccc1 (stereo unspecified) | inactive | –
C/C=C(\C)C(=O)OC1CC2C(C)(C)OC(=O)CC(OC(C)=O)C2(C)C2CC(OC(=O)C(C)C)C3(C)C(c4ccoc4)CC4OC43C12C (stereo unspecified) | inactive | –
C[C@]12CC[C@H]3[C@@H]([C@H](O)CC4=CC(=O)CC[C@@]43C)[C@@H]1CC[C@@H]2O | inactive | –
COc1ccccc1CN[C@H]1C2CCN(CC2)[C@H]1C(c1ccccc1)c1ccccc1 | inactive | –
C=C1[C@@H]2CC[C@@]3(C)[C@H](c4ccoc4)OC(=O)C[C@]13O[C@H]1CC(=O)C(C)(C)[C@H](C(OC(C)=O)C(=O)OC)[C@]12C (stereo partly specified) | inactive | –
C=CC(C)(O)CC/C=C(\C)C(=O)O[C@H]1[C@H](O)[C@@H](CO)O[C@@H](OC(=O)[C@]23CCC(C)(C)CC2C2=CCC4[C@@]5(C)CC[C@H](O[C@@H]6O[C@H](CO[C@@H]7OC[C@H](O)[C@H](O)[C@H]7O[C@@H]7OC[C@@H](O)[C@H](O)[C@H]7O)[C@@H](O)[C@H](O)[C@H]6O)C(C)(C)C5CC[C@@]4(C)[C@]2(C)CC3)[C@@H]1OC1OC(C)C(O[C@@H]2OC[C@@H](O)[C@H](O[C@@H]3OC[C@@H](O)[C@H](O)[C@H]3O)[C@H]2O)C(O)C1O (stereo partly specified) | – | 0% [at 6.55 µM] (inactive)
Cc1cn(C[C@H](N)C(=O)O)c(=O)n(Cc2cc(-c3ccccc3)sc2C(=O)O)c1=O | inactive | –
CCc1c(C(=O)C(N)=O)c2c(OCC(=O)OC)cccc2n1Cc1ccccc1 | inactive | –
N#CC(OC1OC(COC2OC(CO)C(O)C(O)C2O)C(O)C(O)C1O)c1ccccc1 (stereo unspecified) | inactive | –
CC(=O)OC1CC(O)C2(C)C(CC(OC(C)=O)C3(C)C2CCC2(C)C(c4ccoc4)C(=O)C4OC423)C1(C)C (stereo unspecified) | inactive | –
CCC(C)(OC(C)=O)C(=O)O[C@H]1[C@H](OC(C)=O)C[C@@H]2[C@@](C)([C@@H]3C[C@H]4C=CO[C@H]4O3)[C@H](C)C[C@H](OC(C)=O)[C@@]2(COC(C)=O)[C@@]12CO2 (stereo partly specified) | inactive | –
C[C@@H]1C(=O)O[C@H]2[C@H](O)[C@@]34[C@@H]5OC(=O)[C@@]3(O[C@@H]3OC(=O)[C@@H](O)[C@@]34[C@H](C(C)(C)C)[C@H]5O)[C@@]12O | inactive | –
C[C@@]12C[C@@H](c3ccoc3)OC(=O)C1CC[C@]1(C)[C@H]2[C@H]2C=C[C@]1(O)C(=O)O2 (stereo partly specified) | inactive | –

— PubChem BioAssay (NCATS)
